Anthrax LF inh2 – anthrax lethal factor protease inhibition; multiplex microsphere protease cleavage assay, LF; inhibition, % at 10 µM; 360,000 tested, 0.12% active; further: plate controls were buffer without enzyme for full effect and enzyme alone for no effect
VHR inh abs – blocks human VHR1 dual specificity phosphatase; P51452; recombinant VHR phosphatase, pNPP absorbance; inhibition, % at 13.3 µM; 290,000 tested, 0.52% active; in the data active means inhibition above about 50%
Autofluor counter – counter-screen for toxin protease inhibitors: compound fluorescence; compound autofluorescence counterscreen, microsphere flow cytometry; active compounds read high; fluorescence intensity (concentration not given with the values); 360,000 tested, 3.1% active; AID 624483; in the data active means fluorescence intensity above about 16000; inconclusive means no clear call, values can overlap the other calls
MazEF act – increases E. coli MazEF RNase cleavage of RNA; P0AE70; FAM/BHQ RNA-DNA oligo cleavage fluorescence, 5 h; activation, % at 20 µM; 350,000 tested, 0.32% active; AID 504720; in the data active means activation above about 50%
BoNT-A LC inh2 – blocks Botulinum neurotoxin A light chain protease; AID 588499; 360,000 tested, 0.17% active; inhibition, % at 10 µM; multiplex microsphere protease substrate cleavage, flow cytometry; further: plate controls were buffer without enzyme for full effect and enzyme alone for no effect
BoNT F protease – inhibitors of Botulinum neurotoxin F light chain protease. Multiplex microsphere protease cleavage assay, flow cytometry. inhibition, % at 10 µM. 360,000 tested, 0.22% active. AID 588497; in the data active means inhibition above about 35%, passing the limit was not always enough; inconclusive means no clear call, values can overlap the other calls; further: plate controls were buffer without enzyme for full effect and enzyme alone for no effect
* marks the source's active call; other numbers are inactive results. The list is not random: actives were taken first. Their share in the collection is about 4%. Unless noted, no stated cut-off is given here; in the data, active means inhibition above about 30%; inconclusive means no clear call, values can overlap the other calls; inactive means below that.

CC(=O)Nc1cc(C(=O)N2CCc3ccccc3C2)ccc1Sc1ccc(C)cc1 was read as Anthrax LF inh2 2, VHR inh abs -7, Autofluor counter 1914, MazEF act -6, BoNT-A LC inh2 0 and BoNT F protease 2.
Screening CCOC(=O)c1c(P(=O)(N2CCOCC2)N2CCOCC2)noc1N returned Anthrax LF inh2 -3, VHR inh abs 53*, Autofluor counter 4876, MazEF act 7, BoNT-A LC inh2 -1 and BoNT F protease -4.
`CCN(CC)C(=O)CSc1nc2ccccc2c(=O)n1OC(C)C` gave Anthrax LF inh2 -6, VHR inh abs 15, Autofluor counter 17014*, MazEF act 5, BoNT-A LC inh2 -2 and BoNT F protease -3.
COc1cc(C2SCC(=O)Nc3c2c(C)nn3-c2ccccc2)cc(OC)c1OC (stereo not given) was read as Anthrax LF inh2 -2, VHR inh abs -21, Autofluor counter 19341*, MazEF act 3, BoNT-A LC inh2 3 and BoNT F protease 4.
Screening Cc1ccc(-n2c(COc3c(C)cccc3C)nnc2SCC(=O)Nc2nccs2)cc1 returned Anthrax LF inh2 6, VHR inh abs 29, Autofluor counter 7812, MazEF act -16, BoNT-A LC inh2 0 and BoNT F protease -1.
Screening O=C(Nc1cc(C(F)(F)F)ccc1N1CCOCC1)C1Cc2ccccc2CN1C(=O)c1ccco1 (stereo not given) returned Anthrax LF inh2 2, VHR inh abs -3, Autofluor counter 20221*, MazEF act -7, BoNT-A LC inh2 2 and BoNT F protease -1.
Screening N/C(=N\c1nc(CSc2nnnn2-c2ccccc2)cc(=O)[nH]1)Nc1ccccc1 returned VHR inh abs 49.
C=CCn1c(SCc2nc3ccccc3[nH]2)nnc1-c1cccc(OC)c1 was read as Anthrax LF inh2 6, VHR inh abs 24, Autofluor counter 22532*, MazEF act -5, BoNT-A LC inh2 1 and BoNT F protease 2.
`N#Cc1nc(-c2ccc(Cl)cc2)oc1NCc1cccc2c1OCO2` gave Anthrax LF inh2 -1, VHR inh abs 7, Autofluor counter 19143*, MazEF act 8, BoNT-A LC inh2 1 and BoNT F protease -2.
Screening Cn1c(SCC(=O)NCc2cccs2)nnc1-c1cccs1 returned Anthrax LF inh2 -3, VHR inh abs -10, Autofluor counter 3324, MazEF act 5, BoNT-A LC inh2 0 and BoNT F protease 6.
For Cc1cccc(NC(=O)c2ccc(NCC3CCCO3)c([N+](=O)[O-])c2)c1 (stereo not given) the results were Anthrax LF inh2 -3, VHR inh abs -8, Autofluor counter 2503, MazEF act 121*, BoNT-A LC inh2 0 and BoNT F protease 1.
For O=C(NCc1cccnc1)C(=O)NCC(c1ccco1)N1CCN(c2ccccc2)CC1 (stereo not given) the results were Anthrax LF inh2 2, VHR inh abs 21, Autofluor counter 11178, MazEF act 0, BoNT-A LC inh2 -1 and BoNT F protease 1.
Oc1cc(O)c2c(c1)O[C@H](c1ccc(O)c(O)c1)[C@H](O)C2 was read as Anthrax LF inh2 4, VHR inh abs 37, Autofluor counter 2808, MazEF act 45, BoNT-A LC inh2 0 and BoNT F protease 1.
C=CCC12C=C(OC)C(=O)OC(OC)(C1O)[C@H](c1ccc3c(c1)OCO3)[C@H]2C (stereo not given in full) was read as Anthrax LF inh2 -1, Autofluor counter 4103, MazEF act -9, BoNT-A LC inh2 0 and BoNT F protease 2.
`CCOC(=O)C(=N/O)/C(C)=N/NC(=O)C(=O)Nc1cc(Cl)ccc1Cl` gave Anthrax LF inh2 -6, VHR inh abs 37, Autofluor counter 5280, MazEF act 1, BoNT-A LC inh2 -1 and BoNT F protease -15.
`O=C1NC[C@H](CCCCN2CCN(CCc3ccccc3)C(=O)C2=O)N(CCC2CCCCC2)C1=O` gave Anthrax LF inh2 -4, Autofluor counter 5079, BoNT-A LC inh2 0 and BoNT F protease -2.
`CCOC(=O)N1CCC(N(CCN(C)C)C(=S)Nc2cccc(Cl)c2)CC1` gave Anthrax LF inh2 3, VHR inh abs 16, Autofluor counter 4189, MazEF act 5, BoNT-A LC inh2 -1 and BoNT F protease -3.
For O=C1c2cccc3cccc(c23)C(=O)N1c1ccccc1Cl the results were Anthrax LF inh2 -5, VHR inh abs 5, Autofluor counter 3983, MazEF act 14, BoNT-A LC inh2 -7 and BoNT F protease -3.
For COc1cc(/C=C2/C(=N)N3C=CSC3=NC2=O)ccc1OCCCOc1ccccc1C the results were Anthrax LF inh2 5, VHR inh abs 16, Autofluor counter 4133, MazEF act -11, BoNT-A LC inh2 5 and BoNT F protease 37*.
For COc1ccc(OC)c(NC(=O)Nc2cccc(Cn3cccn3)c2)c1 the results were Anthrax LF inh2 -2, VHR inh abs 2, Autofluor counter 21355*, MazEF act 9, BoNT-A LC inh2 -1 and BoNT F protease -2.
Cc1cccc(NC(=S)NNC(=O)CCn2cc(C)cn2)c1 was read as Anthrax LF inh2 -2, VHR inh abs 10, Autofluor counter 22732*, MazEF act 1, BoNT-A LC inh2 inconclusive and BoNT F protease 1.
For Cc1ccc(C2C(C#N)=C(N)Oc3cc(N)ccc32)cc1 (stereo not given) the results were Anthrax LF inh2 -10, VHR inh abs 24, Autofluor counter 3919, MazEF act 13, BoNT-A LC inh2 -2 and BoNT F protease inconclusive.
CCOc1ccccc1Nc1nc(N)nc(CSc2nncn2C)n1 was read as Anthrax LF inh2 -5, VHR inh abs 6, Autofluor counter 23051*, MazEF act 1, BoNT-A LC inh2 0 and BoNT F protease 1.
`CCOc1ccc(-c2noc(CCCC(N)=O)n2)cc1OC` gave Anthrax LF inh2 -4, VHR inh abs 24, Autofluor counter 22255*, MazEF act 4, BoNT-A LC inh2 -1 and BoNT F protease -2.
CCOC(=O)N1CCC(NC(=O)CCc2c(C)nc3c(c(C)nn3C(C)(C)C)c2C)CC1 was read as Anthrax LF inh2 1, VHR inh abs -4, Autofluor counter 21418*, MazEF act 4, BoNT-A LC inh2 4 and BoNT F protease 4.
Cc1nc2ncnn2c(C)c1CCC(=O)NC(C)c1ccc2c(c1)OCCO2 (stereo not given) was read as Anthrax LF inh2 -1, VHR inh abs 35, Autofluor counter 22862*, MazEF act -6, BoNT-A LC inh2 -1 and BoNT F protease -1.
Screening COc1ccc(CCN2C(=O)CCC2(C)C(=O)NC2CCCC2)cc1OC (stereo not given) returned Anthrax LF inh2 1, VHR inh abs -2, Autofluor counter 4572, MazEF act 7, BoNT-A LC inh2 -1 and BoNT F protease -10.
Screening OC(c1ccc(Cl)c(F)c1)c1ncc(-c2ccc(Cl)cc2)[nH]1 (stereo not given) returned Anthrax LF inh2 2, Autofluor counter 3912, BoNT-A LC inh2 0 and BoNT F protease 1.
`COc1ccc(-c2csc(NC(=O)CN3C(=O)CCC3=O)n2)cc1` gave Anthrax LF inh2 -2, VHR inh abs 23, Autofluor counter 4175, MazEF act 6, BoNT-A LC inh2 0 and BoNT F protease 3.

From PubChem
